# Most compounds without a hit are left out; they make up all but 7.9% or so of the library.
# HT1080-NT tox = kills 2HG-producing HT-1080-NT fibrosarcoma cells. AID 686970. HT-1080-NT fibrosarcoma viability, CellTiter-Glo ATP luminescence, 48 h. 360,000 tested, 1.6% active. Potency, µM (series often up to 46.1 µM), usual class: cytotoxic;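 note: NT is the 2HG producing partner of a matched IDH1 knockdown line; nearly all actives have a fitted effect of over 55% in size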
#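 Compounds were tested in concentration-response format on HT-1080-NT cells for 48 hours at 37 degrees C. Cell viability came from CellTiter-Glo luminescence; curves were classified by r2, response magnitude and activity.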
# SW480 rereplic = inducers of DNA re-replication in SW480 colon cancer cells; SW480 DNA re-replication, Hoechst DNA content imaging, 48 h; Potency, µM (highest dose often 46.1 µM), actives largely listed as activators; 340,000 tested, 1.8% active; AID 624297; note: nearly all actives have a fitted effect of over 55% in size
#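 Quantitative HTS format with DMSO vehicle controls; 48 hr drug incubation at 37 C, then 40 min Hoechst staining and scanning imager measurement at 405 nm excitation.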
# KB-3-1 cytotox = kills parental KB-3-1 adenocarcinoma cells | AID 1347075 | 400,000 tested, 1.4% active | Potency, µM (top dose mostly 46.1 µM), usual class: cytotoxic | KB-3-1 viability, CellTiter-Glo ATP luminescence, 72 h; note: nearly all actives have a fitted effect of over 60% in size
#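 KB-3-1 cells, DMEM (no phenol red) + 10% FBS; compound by pin transfer, 72 h, 37 °C. Readout: CellTiter-Glo luminescence after 10 min. Data normalized, curve-fitted.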
# MCF10A rerep = DNA re-replication induction in MCF 10a cells; MCF 10A DNA re-replication, Hoechst nuclear intensity, 48 h; Potency, µM (series often up to 46.1 µM), hits mostly activators; 350,000 tested, 2.9% active; AID 624296; note: nearly all actives have a fitted effect of over 50% in size
# KB-V1 MDR tox = KB-V1 MDR subline cytotoxicity; Potency, µM (top dose mostly 46.1 µM), hits mostly cytotoxic; 400,000 tested, 3.4% active; KB-V1 MDR cells viability, CellTiter-Glo, 72 h; note: nearly all actives have a fitted effect of over 60% in size
#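 Potencies derive from concentration-effect curves fitted to normalized luminescence (CellTiter-Glo) of KB-V1 cells treated for 72 h at 37 degrees C in phenol-red-free DMEM containing 10% FBS.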
# HT1080 IDH1KD tx = HT-1080 IDH1 knockdown cell toxicity (counter line) | HT-1080 IDH1 knockdown viability, ATP luminescence, 48 h | Potency, µM (top dose mostly 46.1 µM), most hits filed as cytotoxic | 360,000 tested, 2% active | AID 686971
#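 % activity derives from luminescence (CellTiter-Glo), normalised to DMSO and no-cell wells. HT-1080-IDH1KD cells, 750/well, had 48 h compound exposure at 37 °C.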
# Numbers stand for hits; n = inactive; u = inconclusive; x = no result given; [ ] = dose if it differs, or a comment. Calls come from the whole dose curve; as a rule, active = well fitted curve in the direction sought with a large enough effect; inconclusive = small, poorly fitted or top-dose-only effect, or another doubt; inactive = no such curve, though single readings can be large; an effect the other way counts as inactive or inconclusive.
SMILES,HT1080-NT tox,SW480 rereplic,KB-3-1 cytotox,MCF10A rerep,KB-V1 MDR tox,HT1080 IDH1KD tx
O=C(O)c1ccccc1C(=O)NCc1ccc(F)cc1,n,n,n,n,n,n
Cc1nc(NC(=O)CSc2ccc(-c3nc4ccccc4[nH]3)cn2)sc1C,13µM,n,n,18µM,n,u
COc1cccc(-n2nnnc2S(C)(=O)=O)c1,u,u,u,4.6µM,u,7.3µM
CCOc1ccc(CC(=O)N/N=C(\C)c2cccnc2)cc1OCC,n,n,n,21µM,n,n
Cc1ccc(Nc2c3c(nc4ccccc24)CCC3)cc1F,x,x,21µM,x,n,x
Cc1ccc(-n2nc3c(N4CCC(C(=O)NCCc5cccs5)CC4)nnc(C)c3c2C)cc1,u,u,n,u,n,16.4µM
O=C(O)CCCC(=O)Nc1ccc(-n2ccc(C(F)(F)F)n2)cc1,n,n,n,n,n,n
CCC(C)NC(=O)COC(=O)c1cc([N+](=O)[O-])ccc1Sc1nc(C)cs1 (stereo not given),n,n[9.22 µM],n,u,n,n
CCN1CCN(CC(=O)Nc2ccc(Cl)c(S(=O)(=O)N(C)C)c2)CC1,u,n,n,n,n,n
O=C1c2ccccc2C(Nc2ccc(S(=O)(=O)N3CCCCC3)cc2)N1c1ccccn1 (stereo not given),n,n,n,n,n,n
CC(CCc1ccccc1)NC(=O)CSc1nccc(=O)[nH]1 (stereo not given),n,n,n,n,n,n
O=[N+]([O-])c1c(NCCCO)cc(Sc2ccc(Cl)cc2)c2nonc12,n,n,u,13µM,n,n
O=[N+]([O-])c1nc2ccccc2[nH]1,n,n,u,n,18µM,n
O=C(OCC(=O)N1CCN(c2ccccc2)CC1)c1ccccc1OC(F)F,n,n,n,n,n,n
Cc1c(NC(=O)/C(C#N)=C/c2ccc(-c3ccc(Cl)cc3)o2)c(=O)n(-c2ccccc2)n1C,n,n,n,n,u,n
COc1ccc(COC(=O)c2ccc(S(=O)(=O)N3CCC(C)CC3)cc2)cc1,n,n,u,16µM,n,n
COc1ccccc1CNC(=O)[C@H](C)NC(=O)[C@@H]1Cc2ccccc2CN1,n,u,n,n,n,n
Cc1nn(-c2ccccc2)c(C)c1Cc1ccc(O)cc1,n,n,n,n,n,n
COc1ccccc1CNC(=O)C1CCN(S(=O)(=O)c2ccc3c(c2)OCCCO3)CC1,n,n,n,n,18.4µM,n
Cc1ccc(OCCn2cc(/C=C(\C#N)C(=O)NCC3CCCO3)c3ccccc32)cc1C (stereo not given),n,u,n,u,u,n
O=C(c1ccccc1)N1N=C(c2ccc(F)cc2)CC1c1ccc(F)cc1 (stereo not given),n,n,n,n,n,n
O=C(Nc1cccc(S(=O)(=O)N2CCCCC2)c1)Nc1ccc(Cl)cc1Cl,21µM,u,u,7.3µM,u,16µM
COc1ccc(C(=O)N2CCN=C2SC)cc1OC,n,n,n,n,n,n
COc1ccc(-c2noc(Cn3cc(S(=O)(=O)N4CCCC4)ccc3=O)n2)cc1,n,n,n,n,5.8µM,n
O=C1NC(=Nc2ccccc2)S/C1=C\c1cccs1,n,n,n,n,n,n
O=C(NC12CC3CC(CC(C3)C1)C2)c1ccc(-c2ccc(Br)cc2)o1,n,u,n,20.6µM,u,u
CN(C)/C=N/c1c(C#N)cnn1-c1ccc(C(F)(F)F)cn1,n,n,n,15µM,n,n[9.24 µM]
CCOc1ccccc1OCC(=O)Nc1nnc(COC)s1,n,n,n,n,18.4µM,n
CCc1ccc(NC(=O)CC2C(=O)NCCN2C(=O)c2ccccc2OC)cc1 (stereo not given),n,n,n,n,n,n
